# Many of the other results were omitted from the sample, so hits are more common in it than they were.
# Methyltransferases: Primary Screen for Target Class Profiling of Small Molecule Inhibitors of Methyltransferases | purified enzyme, MTase-Glo SAH luminescence; hits give low values | calls only at 40 µM | actives 3.9% (n = 25,000); call rule not given here
#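 Each enzyme was assayed with SAM and its substrate. SAH formation detected by MTase-Glo luminescence; single-point 40 uM screen[…].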
# Calls only; - = inactive; + = active, no number; ! = repeats disagree.
SMILES,Methyltransferases
Fc1ccc2c(c1)c1c3n2CCNC3CCC1 (configuration not stated),-
CC(C)Cn1c(=O)c2ccc(C(=O)NC(C)C)cc2n2c(SCc3ccccc3Cl)nnc12,-
Fc1ccc2[nH]ccc2c1-c1nc(N2CCOCC2)c2sc(CN3CCN(CC4CC4)CC3)cc2n1,+
Cc1cc(C)c(S(=O)(=O)NCCc2n[nH]c(Cc3ccccc3)n2)cc1C,-
CCN(CC)CCNC(=O)CCCc1nnc2n3nc(-c4ccccc4)nc3c3ccccc3n12,+
O=C(Cn1nc2n(CCc3ccccc3)c(=O)c3ccccc3n2c1=O)Nc1ccc(F)cc1,-
CC(C)c1cc2n(n1)CC(C)(C(=O)NC1CCCCCC1)N(Cc1cccc(Cl)c1)C2=O (configuration not stated),-
CC(C)Oc1ccc(CNC(=O)c2cc3n(n2)CC(C)(C(=O)NC2CCCCCC2)N(C)C3=O)cc1 (configuration not stated),-
O=c1c2ccccc2n2c(=O)n(Cc3ccc(Cl)cc3)nc2n1Cc1ccccc1,-
CCCCN1C(=O)CSc2c(c3ccccc3n2C)C1C(=O)NCCC(C)C (configuration not stated),-
CC(C)Cn1c(=O)c2cc(F)ccc2n2c(SCc3cccc(Cl)c3)nnc12,-
COc1cc(-c2cc(-c3cccc(O)c3)cnc2N)cc(OC)c1OC,-
CC1(C(=O)NC2CCCCCC2)Cn2nc(-c3cccs3)cc2C(=O)N1c1ccc(F)cc1 (configuration not stated),-
COC(=O)c1ccc([C@@H]2Nc3c(Cl)cccc3[C@@H]3C=CC[C@@H]32)cc1,-
COc1cc(/C=C/C(=O)O[C@@H]2C[C@@](O)(C(=O)O)C[C@@H](O)[C@@H]2O)ccc1O,-
CCc1ccccc1N1C(=O)CSc2c(c3ccccc3n2C)C1C(=O)NCc1ccc(F)cc1 (configuration not stated),-
COc1ccc(CNC(=O)Cn2nc3n(Cc4ccc(F)cc4)c(=O)c4ccccc4n3c2=O)cc1,-
CCn1cnnc1CC1CCN(C(=O)c2nccc3ccccc23)C1 (configuration not stated),-
C=C(F)c1sc(CNCCCNc2cc(=O)c3ccccc3[nH]2)c(C)c1Br,+
CC(C)NC(=O)c1ccc2c(=O)n(C)c3nn(CC(=O)Nc4ccccc4)c(=O)n3c2c1,-
CCC(=C(c1ccc(OCCN2CCCC2)cc1)c1ccc(OCCN2CCCC2)cc1)c1ccccc1,+
Nc1c2c(nc3ccccc13)CCCC2,+
CCOCCCN1C(=O)c2cc3c(OC)ccc(OC)c3n2CC1(C)C(=O)NC1CCCCCC1 (configuration not stated),-
O=C(CC1CCCC1)N1CCC(c2noc(-c3cnccn3)n2)C1 (configuration not stated),-
C[C@@]12C[C@]3(O)O[C@H](O1)[C@]1(COC(=O)c4ccccc4)[C@H]3C[C@@]12O[C@@H]1O[C@H](COC(=O)c2ccccc2)[C@@H](O)[C@H](O)[C@H]1O,-
SMILES,Methyltransferases
Cc1ccc(C)c(C(=O)Cn2nc3n(Cc4ccc(F)cc4)c(=O)c4ccccc4n3c2=O)c1,-
COc1ccc(NC(=O)CSc2nnc3n(CC(C)C)c(=O)c4cc(F)ccc4n23)cc1,-
CCc1ccc(N2C(=O)c3cc4oc(C)cc4n3CC2(C)C(=O)NC2CCCCCC2)cc1 (configuration not stated),-
CN1CCCN(C[C@@H]2CN(C(=O)c3ccn(C)n3)C[C@@H]2CO)CC1,-
Cn1c(=O)n([C@H]2CCCN(S(=O)(=O)c3ccc4c(c3)OCCO4)C2)c2ncccc21,-
COc1ccccc1CNC(=O)C1(C)Cn2nc(-c3ccccc3)cc2C(=O)N1c1ccc(C)cc1C (configuration not stated),-
Cc1ccc(CNC(=O)CCc2nnc3n(CCCOC(C)C)c(=O)c4ccccc4n23)cc1,-
CN1C(=O)c2cc(C(=O)NCc3cccs3)nn2CC1(C)C(=O)NC1CCCC1 (configuration not stated),-
COc1c2c(c(C)c3c1C(=O)OC3)OC1(C)CC(O)C3(O)C(C)(C)OC(=O)CCC3(C)C1C2 (configuration not stated),-
C=Cc1ccc(CSc2nnc3n(CCC)c(=O)c4ccccc4n23)cc1,-
Cc1cc2c(cc3n2CC(C)(C(=O)NC2CCCCCC2)N(Cc2ccc(F)cc2)C3=O)o1 (configuration not stated),-
C[C@]12CC[C@@H]3c4ccc(O)c(O)c4CC[C@H]3[C@@H]1CCC2=O,+
COc1cccc(CN2C(=O)c3cc4sccc4n3CC2(C)C(=O)NC2CCCC2)c1OC (configuration not stated),-
COc1ccc2cc3n(c2c1)CC(C)(C(=O)NC1CCCC1)N(c1ccc(Cl)cc1)C3=O (configuration not stated),-
O=C(NCCCc1ccccc1)C1CN(C2CCCC2)C(=O)N1 (configuration not stated),-
COc1cccc(CN2CCCC3(CCN(C(=O)c4cnc(C)cn4)C3)C2)c1 (configuration not stated),-
CCOC(=O)Nc1ccc(NCc2ccc(F)cc2)nc1N,+
CCCn1c(=O)c2ccc(C(=O)NC(C)CC)cc2n2c(=O)n(CC(=O)NCc3ccccc3)nc12 (configuration not stated),-
COc1cc(/C=C2\CCCN([C@@H](C)c3ccc(F)cc3)C2=O)ccc1-n1cnc(C)c1,+
Cc1ccc(C)c(NC(=O)Cn2c(=O)oc3cc(S(=O)(=O)N4CCCC4)ccc32)c1,-
CC(=O)O[C@H]1[C@H](O)C[C@@]2(C)C(CC[C@]3(C)C2CC=C2C4CC(C)(C)CC[C@]4(C(=O)O)CC[C@]23C)C1(C)C (some centres not stated),-
NC1(c2ccc(-c3nc4ccn5c(=O)[nH]nc5c4cc3-c3ccccc3)cc2)CCC1,+
CC(=O)Nc1ccc(Nc2nc3c(S(=O)(=O)c4cc(C)ccc4C)nnn3c3ccccc23)cc1,-
CC1(C(=O)NC2CCCCCC2)Cn2c(ccc2-c2ccco2)C(=O)N1Cc1cccc(F)c1 (configuration not stated),-
Cc1[nH]cnc1C1CCN(c2nc3cccc4c3n2CCC4=O)CC1,+
SMILES,Methyltransferases
COc1ccc(CN2C(=O)c3cc4ccccc4n3CC2(C)C(=O)NCc2ccccc2)cc1OC (configuration not stated),+
CCCCN1C(=O)c2cc3ccccc3n2CC1(C)C(=O)NC1CCCCCC1 (configuration not stated),-
CC1CCCCC1NC(=O)C1(C)Cn2c(nc3ccccc32)C(=O)N1Cc1ccco1 (configuration not stated),-
CC(NS(=O)(=O)c1ccc2[nH]c(=O)[nH]c2c1)c1ccccc1 (configuration not stated),-
NS(=O)(=O)c1cccc2c1c([N+](=O)[O-])cc1nc(O)c(O)nc12,+
CC(C)CNC(=O)c1ccc2c(=O)n(C(C)C)c3nn(CC(=O)NC(C)C)c(=O)n3c2c1,-

# Bioassay records from PubChem.
